# Reference: the supplement of paper PMC11150407
# Structures can show the parent of a compound that is named as a salt. About 180 (8.6%) of roughly 2,100 compounds showed an effect of 50% or more. The list comes from a sample in which strong results are over-represented; it also holds similar structures and randomly drawn compounds.
# Tested on: MOLM1 and UCSD/AML1 (averaged)
# Assay: cell viability relative to DMSO control (POC); higher = less growth inhibition
# Details: 1 µM; 72 h
# Experimental: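 Primary viability screen in the 3q26 EVI1-high AML cell lines MOLM1 and UCSD/AML1 (1.5e3 cells/well, 384-well), compounds at 1 uM for 72 h. ATP CellTiter-Glo read-out given as percent of viable cells over DMSO control (POC), averaged over duplicates. DMSO was the negative control and 5 uM etoposide the positive control. This mapping covers the MicroSource Spectrum and Selleck anticancer libraries (drug names).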
row,SMILES,cell viability [%]
1,Clc1ccc(Nc2nnc(Cc3ccncc3)c3ccccc23)cc1 [Vatalanib dihydrochloride (PTK787)],44.6
2,CN1CCCC(n2nc(Cc3ccc(Cl)cc3)c3ccccc3c2=O)CC1 (configuration not stated),101
3,CNC(=O)c1cc(COc2nnc(Nc3ccc(Cl)cc3)c3ccoc23)ccn1 [Telatinib (BAY 57-9352)],94.5
4,C=C(C)[C@H]1COc2cc3oc(=O)ccc3cc2O1,93.3
5,CC(C)C[C@@H](C(=O)N[C@H](C(=O)OC1CCCC1)c1ccccc1)[C@H](O)C(=O)NO [Tosedostat (CHR2797)],77.5
6,O=C([O-])c1ccccc1O.[Na+],102
7,COc1ccc2[nH]c([S+]([O-])Cc3ncc(C)c(OC)c3C)nc2c1 (configuration not stated),92.4
8,COc1c(C)cnc(Cn2cnc3c(Cl)nc(N)nc32)c1C,4.8
9,COc1cc(-c2coc3cc(O)c(OC)c(O)c3c2=O)cc(O)c1OC,90.5
10,O=C(O)c1cc(=O)c2cccc(O)c2[nH]1,102
11,C[C@H]1O[C@@H](O[C@H]2[C@@H](O)C[C@H](O[C@H]3[C@@H](O)C[C@H](O[C@H]4CC[C@@]5(C)[C@H](CC[C@@H]6[C@@H]5CC[C@]5(C)[C@@H](C7=CC(=O)OC7)CC[C@]65O)C4)O[C@@H]3C)O[C@@H]2C)C[C@H](O)[C@@H]1O,2.44
12,C[C@H]1O[C@@H](O[C@H]2[C@@H](O)C[C@H](O[C@H]3[C@@H](O)C[C@H](O[C@H]4CC[C@@]5(C)[C@H](CC[C@@H]6[C@@H]5C[C@@H](O)[C@]5(C)[C@@H](C7=CC(=O)OC7)CC[C@]65O)C4)O[C@@H]3C)O[C@@H]2C)C[C@H](O)[C@@H]1O,3.03
13,CO[C@H]1O[C@H](CO)C(O[C@@H]2OC(C(=O)O)[C@@H](O[C@H]3O[C@H](COS(=O)(=O)O)C(O[C@@H]4OC(C(=O)O)[C@@H](O[C@H]5O[C@H](CO)C(O[C@@H]6OC(C(=O)O)[C@@H](O[C@H]7O[C@H](COS(=O)(=O)O)C(O[C@@H]8OC(C(=O)O)=C[C@H](O)C8OS(=O)(=O)O)[C@H](O)[C@H]7NC(C)=O)[C@H](O)[C@H]6O)[C@H](O)[C@H]5NC(C)=O)[C@H](O)[C@H]4O)[C@H](O)[C@H]3NC(C)=O)[C@H](O)[C@H]2O)[C@H](O)[C@H]1NC(C)=O (some centres not stated),86.8
14,COc1cc(O)c(C(C)=O)c(OC)c1,101
15,O=C(/C=C/C(=O)Oc1ccccc1C(=O)O)Oc1ccccc1C(=O)O,110
16,C[C@H]1C(=O)CC[C@@H]2[C@]1(C)CC[C@H]1[C@@]2(C)CC[C@@]2(C)[C@@H]3CC(C)(C)CC[C@]3(C)CC[C@]12C,113
17,COc1cc2oc3cc(OC)c(OC)c(CC=C(C)C)c3c(=O)c2c(O)c1CC=C(C)C,99.9
18,CCCCCC1C(=O)CCC1CC(=O)O (configuration not stated),86.2
19,O=C(O[C@@H]1Cc2c(O)cc(O)cc2O[C@@H]1c1cc(O)c(=O)c2c(O)c(O)cc([C@H]3Oc4cc(O)cc(O)c4C[C@H]3OC(=O)c3cc(O)c(O)c(O)c3)c2c1)c1cc(O)c(O)c(O)c1,108
20,Cc1cc(O)c2c(c1)C(=O)c1cccc(O)c1C2=O,115
21,Cc1cc(O)c2c(c1)C(=O)c1cccc(O)c1C2=O [Chrysophanic acid (Chrysophanol)],93.8
22,O=C(O)c1cc(O)c(=O)c2c(O)c(O)ccc2c1,108
23,CCC(C)C(NC)C(=O)O (configuration not stated),118
24,COC(=O)c1ccc2c(C(=Nc3ccc(N(C)C(=O)CN4CCN(C)CC4)cc3)c3ccccc3)c(O)[nH]c2c1 [BIBF1120 (Vargatef)],11.9
25,CC(=O)c1ccc[nH]1,92.8
26,C=CC(C)(O)CCC1C(=C)CC(OC(C)=O)C2C(C)(C)CCCC12C (configuration not stated),98.6

row,SMILES,cell viability [%]
1,O=C1CC[C@]23/C=C/C(=O)NCCCCNCCCNC(=O)/C=C/c4ccc(c2c4)O[C@@H]3C1,97.1
2,COC1=CC(c2cc3ccccc3[nH]2)=N/C1=C\c1[nH]c(C)cc1C [Obatoclax mesylate (GX15-070)],18.7
3,CC1(C)O[C@H]2[C@H](O)C[C@](O)(C(N)=O)C[C@H]2O1,94.1
4,CC1(C)[C@@H](O)CC[C@]2(C)[C@H]3C(=O)C=C4[C@H]5C[C@@](C)(C(=O)O)CC[C@]5(C)CC[C@@]4(C)[C@]3(C)CC[C@@H]12 [18alpha-GLYCYRRHETINIC ACID],95.3
5,COc1c(O)cccc1O,97.7
6,COc1cc2c(Oc3ccc4[nH]c(C)cc4c3F)ncnc2cc1OCCCN1CCCC1 [Cediranib (AZD2171)],66.3
7,COc1cc2ncnc(Nc3ccc(F)c(Cl)c3)c2cc1OCCCN1CCOCC1 [Gefitinib (Iressa)],84.9
8,COc1cc(Nc2c(C#N)cnc3cc(OCCCN4CCN(C)CC4)c(OC)cc23)c(Cl)cc1Cl [Bosutinib (SKI-606)],21.3
9,CC(C)/C(O)=C1/C(=O)O[C@@H](c2ccoc2)[C@]2(C)C(O)[C@@H](O)[C@@]34OC5(C)OC67CC(C)(C(O)[C@]6(O)[C@@H](O)[C@]3(O5)C12)[C@H](CC(=O)O)[C@]74C (some centres not stated),93.3
10,CC(=O)O[C@H]1C[C@@H](OC(C)=O)C(C)(C)C2C[C@@H](O)[C@]3(C)C(CC[C@@]4(C)[C@H](c5ccoc5)OC(=O)[C@H]5O[C@]543)[C@]21C (some centres not stated),103
11,COc1cc(O)c2c(=O)cc(C)oc2c1CC=C(C)C,87.8
12,O=C(CCc1ccc(O)cc1)c1c(O)cc(O)cc1O[C@@H]1OC(CO)[C@@H](O)[C@@H](O)C1O (some centres not stated),104
13,COC(=O)c1c(C)cc(OC)cc1O,94.6
14,Cn1c(=O)[nH]c(=O)c2[nH]cnc21,110
15,O=c1c(O)c(-c2ccc(O)c(O)c2)oc2c(O[C@@H]3O[C@H](CO)[C@@H](O)[C@H](O)[C@H]3O)c(O)cc(O)c12,91.3
16,O=C(O)c1ccc2c(c1)nc(Nc1cccc(Cl)c1)c1ccncc12 [cx-4945 (Silmitasertib)],80.5
17,CC(=O)C1=C(O)C=C2Oc3c(C(C)=O)c(O)c(C)c(O)c3C2(C)C1=O (stereo in doubt),113
18,C[C@@H](Oc1cc(-n2cnc3ccc(CN4CCN(C)CC4)cc32)sc1C(N)=O)c1ccccc1C(F)(F)F,19.5
19,CC(=O)N[C@@H](Cc1ccccc1)C(=O)O,100
20,CC(C)=CCc1c(O)cc2oc(C)cc(=O)c2c1O,94.1
21,C[C@H](CCC(=O)O)[C@H]1CC[C@H]2[C@@H]3[C@H](O)C[C@@H]4C[C@H](O)CC[C@]4(C)[C@H]3C[C@H](O)[C@]12C,100
22,CC1(C)C(=O)C=CC2(C)C1C=CC1(C)C2CCC2(C)C(c3ccoc3)OC(=O)C3OC312 (configuration not stated),86.9
23,COC(=O)Nc1nc2cc(C(=O)c3ccccc3)ccc2[nH]1,16.8
24,CCOC(=O)Nc1nc2ccccc2[nH]1,103
25,COC(=O)C(C)c1ccc(C(=O)c2cccs2)cc1 (configuration not stated),103
26,COC(=O)Nc1nc2cc([S+]([O-])c3ccccc3)ccc2[nH]1 (configuration not stated),50.5

row,SMILES,cell viability [%]
1,COC(=O)Nc1nc2cc(C(=O)c3cccs3)ccc2[nH]1 [Nocodazole],13.3
2,CC(=O)Oc1ccc2c(c1OC(C)=O)OCC1(O)Cc3c(cc(OC(C)=O)c(OC(C)=O)c3OC(C)=O)C21 (configuration not stated),108
3,COc1cc2ncnc(-n3nc(-c4ccccn4)nc3N)c2cc1OC,67
4,O=c1cc(-c2ccccc2)oc2cccc(O)c12,119
5,CC(C)c1c(O)c(-c2cc3c(c(C(C)C)c2O)CCC2C(C)(C)CCC[C@]32C)cc2c1CCC1C(C)(C)CCC[C@]21C (some centres not stated),87.3
6,COC(=O)C[C@H]1C(C)(C)C(=O)[C@@H]2CC3=C4CC(=O)O[C@@H](c5ccoc5)[C@]4(C)CC[C@@H]3[C@@]1(C)C2=O,99.2
7,C=C1CCC2C(CC2(C)C)C(=O)CCC1O (configuration not stated),104
8,CC1(C)C2CC(=O)O[C@@]3(C)C4=CC(=O)O[C@@H](c5ccoc5)[C@]4(C)CCC3[C@@]2(C)C=C[C@H]1O (some centres not stated),95.9
9,Cn1cncc1[C@@](N)(c1ccc(Cl)cc1)c1ccc2c(c1)c(-c1cccc(Cl)c1)cc(=O)n2C [Tipifarnib (Zarnestra)],36.5
10,CO[C@@]12[C@H](COC(N)=O)C3=C(C(=O)C(C)=C(N)C3=O)N1C[C@@H]1N[C@@H]12,13
11,C=CCc1ccc(OC(=O)c2ccccc2)c(OC)c1,95.6
12,O=c1c2cc(O)c(O)cc2oc2cc(O)c([C@@H]3O[C@H](CO)[C@@H](O)[C@H](O)[C@H]3O)c(O)c12,96.4
13,CC1(C)C(=O)[C@H]2C[C@]3(O)C4=CC(=O)O[C@@H](c5ccoc5)[C@@]4(C)CCC3[C@](C)(C2=O)[C@H]1CC(=O)O (some centres not stated),95.4
14,CCOC(=O)c1c(C)cc(OC)cc1O,95.3
15,Nc1ccc(S(=O)(=O)Nc2ccccn2)cc1,100
16,COc1ccc(S(=O)(=O)Nc2cccnc2Nc2ccc(O)cc2)cc1,49.4
17,COc1cnc(NS(=O)(=O)c2ccc(N)cc2)nc1,100
18,C=C1C2CC[C@@]3(C)[C@H](c4ccoc4)OC(=O)C[C@]13O[C@H]1CC(O)C(C)(C)C(CC(=O)OC)[C@@]21C (stereo partly drawn) [3alpha-HYDROXY-3-DEOXYANGOLENSIC ACID METHYL ESTER],97.3
19,O=C(O[C@@H]1Cc2c(O)cc(O)cc2O[C@@H]1c1cc(O)c(=O)c2c(O)c(O)cc([C@H]3Oc4cc(O)cc(O)c4C[C@H]3O)c2c1)c1cc(O)c(O)c(O)c1,101
20,C=C[C@@](C)(O)CCC1C(=C)CCC2[C@@](C)(CO)CCC[C@]12C (some centres not stated),112
21,COc1cc(O)c(C(C)=O)c(O)c1,110
22,CS(=O)(=O)N1CCc2c(-c3cnc(N)nc3)nc(N3CCOCC3)nc21,47.5
23,CC(=O)Nc1ccccc1,101
24,O=C(Nc1ccc(C(=O)O)c(O)c1)c1ccccc1,96.4
25,CC(C)[C@H](C(=O)Nc1ccc(C(=O)NO)cc1)c1ccccc1,0.459
